Data on 5 compounds can be found in ChEMBL document CHEMBL3988442, “University of Dundee, Small-Polar-MMV Screening Library” (2021).

Holding throughout (parameters): scale not given: direction of the effect not stated beside the values
Assay [1] concerns the target Protein translocase subunit SecA (Escherichia coli (strain K12)) (UniProt P10408). Description: Assay to Identify E. coli SecA ATPase Inhibitors. In kind it is functional. To be noted: 30 µM.
Assay [2] concerns the target T1, Ubiquitin-activating enzyme e1, putative (Leishmania donovani (strain BPK282A1)) (UniProt E9BSI1).
T1 sequence (whole entry): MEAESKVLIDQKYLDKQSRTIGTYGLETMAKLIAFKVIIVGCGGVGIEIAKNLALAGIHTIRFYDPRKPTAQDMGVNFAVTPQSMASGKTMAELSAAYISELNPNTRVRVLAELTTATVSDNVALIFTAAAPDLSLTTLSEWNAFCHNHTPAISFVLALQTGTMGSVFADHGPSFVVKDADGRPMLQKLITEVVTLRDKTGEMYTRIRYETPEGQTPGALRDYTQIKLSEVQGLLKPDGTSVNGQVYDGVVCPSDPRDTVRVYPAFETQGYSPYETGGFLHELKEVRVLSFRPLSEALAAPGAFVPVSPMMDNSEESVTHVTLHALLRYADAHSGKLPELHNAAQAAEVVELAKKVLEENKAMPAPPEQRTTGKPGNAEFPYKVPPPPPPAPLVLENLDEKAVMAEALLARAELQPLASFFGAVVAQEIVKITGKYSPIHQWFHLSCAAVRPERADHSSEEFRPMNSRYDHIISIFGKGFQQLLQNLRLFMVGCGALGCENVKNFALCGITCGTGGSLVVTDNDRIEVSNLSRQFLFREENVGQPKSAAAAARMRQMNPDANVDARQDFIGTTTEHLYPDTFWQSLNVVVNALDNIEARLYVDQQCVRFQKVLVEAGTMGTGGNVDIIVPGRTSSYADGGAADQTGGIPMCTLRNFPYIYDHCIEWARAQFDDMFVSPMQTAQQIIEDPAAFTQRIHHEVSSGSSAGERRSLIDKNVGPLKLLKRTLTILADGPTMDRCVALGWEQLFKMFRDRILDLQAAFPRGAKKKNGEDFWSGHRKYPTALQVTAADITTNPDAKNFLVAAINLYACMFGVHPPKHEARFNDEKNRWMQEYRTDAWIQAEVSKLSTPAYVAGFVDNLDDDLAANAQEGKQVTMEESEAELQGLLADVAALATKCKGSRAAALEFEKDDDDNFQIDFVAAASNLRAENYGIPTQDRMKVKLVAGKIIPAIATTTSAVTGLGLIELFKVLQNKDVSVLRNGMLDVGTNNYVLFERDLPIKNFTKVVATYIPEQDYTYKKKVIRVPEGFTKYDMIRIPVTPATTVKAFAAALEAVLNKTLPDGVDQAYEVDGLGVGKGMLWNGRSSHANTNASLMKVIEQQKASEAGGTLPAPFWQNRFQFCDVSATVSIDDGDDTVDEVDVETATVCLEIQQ
Description: Leishmania donovani Ubiquitin Activating Enzyme (LdE1). In kind it is functional. To be noted: 30 µM.

Assay [3] has as its target T2, Aspartate--tRNA(Asp/Asn) ligase (Mycobacterium tuberculosis (strain ATCC 25618 / H37Rv)) (UniProt P9WFW3). Also: in the data most compounds retested in dose-response had high values.
T2 sequence (whole entry): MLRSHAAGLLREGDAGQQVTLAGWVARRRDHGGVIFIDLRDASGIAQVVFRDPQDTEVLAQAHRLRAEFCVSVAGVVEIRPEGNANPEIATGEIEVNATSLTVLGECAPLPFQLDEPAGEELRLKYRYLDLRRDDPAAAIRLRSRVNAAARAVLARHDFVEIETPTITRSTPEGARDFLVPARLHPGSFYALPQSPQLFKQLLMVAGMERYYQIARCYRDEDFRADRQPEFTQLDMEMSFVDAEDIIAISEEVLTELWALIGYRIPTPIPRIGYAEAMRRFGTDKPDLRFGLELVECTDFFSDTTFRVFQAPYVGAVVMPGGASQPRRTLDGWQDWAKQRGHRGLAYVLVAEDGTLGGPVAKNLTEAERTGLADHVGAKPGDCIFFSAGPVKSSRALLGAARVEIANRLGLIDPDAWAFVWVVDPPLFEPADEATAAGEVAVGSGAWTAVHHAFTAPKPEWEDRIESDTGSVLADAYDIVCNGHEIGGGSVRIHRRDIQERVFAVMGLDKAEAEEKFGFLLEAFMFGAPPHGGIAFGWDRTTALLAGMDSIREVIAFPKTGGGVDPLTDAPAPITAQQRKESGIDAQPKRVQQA
Description: Assay for Asp RNA synthetase-1 from Mycobacterium tuberculosis. In kind it is functional. To be noted: 30 µM.

Assay [4] concerns the target Sialic acid-binding Ig-like lectin 9 (Homo sapiens) (UniProt Q9Y336). The assay is described as follows: Hs-Siglec9 ALPHAscreen SOP 20170721. To be noted: 10 µM. (In general: Alpha assays give light when donor and acceptor beads are brought close together.)
Assay [5] concerns Trypanosoma cruzi. Description: Trypanosoma cruzi phosphomannomutase and mannose-1-phosphate guanylyltransferase assay. In kind it is functional. To be noted: 10 µM.
In assay [6] the target is T3, Arginase-2, mitochondrial (Homo sapiens) (UniProt P78540).
T3 sequence (whole entry): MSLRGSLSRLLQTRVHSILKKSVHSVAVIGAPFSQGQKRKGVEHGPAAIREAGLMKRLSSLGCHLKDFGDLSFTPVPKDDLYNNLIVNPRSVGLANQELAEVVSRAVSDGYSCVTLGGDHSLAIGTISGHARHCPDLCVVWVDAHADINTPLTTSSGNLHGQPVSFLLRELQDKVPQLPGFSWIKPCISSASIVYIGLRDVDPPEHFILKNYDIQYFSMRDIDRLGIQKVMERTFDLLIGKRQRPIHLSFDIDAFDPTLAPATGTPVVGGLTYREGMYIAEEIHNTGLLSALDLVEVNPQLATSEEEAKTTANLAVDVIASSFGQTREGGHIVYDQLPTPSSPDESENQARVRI
The assay is described as follows: in vitro enzyme assay to detect the production of urea directly proportional to the activity of Arginase II. Also: in the data most compounds retested in dose-response had high values. In kind it is functional. Conditions: 33.3 µM.

Assay [7] deals with T4, Proteasome subunit beta (Trypanosoma cruzi) (UniProt O96673).
T4 sequence (whole entry): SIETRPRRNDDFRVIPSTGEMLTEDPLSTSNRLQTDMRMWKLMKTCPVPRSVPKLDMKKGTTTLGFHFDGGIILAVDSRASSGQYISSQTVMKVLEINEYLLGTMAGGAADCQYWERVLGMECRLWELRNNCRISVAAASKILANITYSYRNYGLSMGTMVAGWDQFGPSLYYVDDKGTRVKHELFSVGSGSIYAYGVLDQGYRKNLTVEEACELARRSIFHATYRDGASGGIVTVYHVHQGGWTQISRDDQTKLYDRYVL
Description: Trypanosoma cruzi proteasome chymotrypsin-like activity (TcProtChymo) assay. Also: in the data most compounds retested in dose-response had high values. In kind it is functional. To be noted: 9.37 µM.

The species entered for assay [8] is Homo sapiens. Description: To identify inhibition of the IFN signalling (Jak-Stat) pathway via expression of an eGFP reporter gene under the control of an IFN-stimulated response element (ISRE) containing MxA promoter. In kind it is functional. Conditions: 30 µM.
Assay [9] deals with Shiga toxin 2 (Escherichia coli O157:H7) (UniProt P09385+P09386). The assay is described as follows: E. coli 0.157:H7 Shiga Toxin SOP - stx2 screening assay. Conditions: 30 µM. Format: functional.
For assay [10], the target named is T5, Tyrosyl-tRNA synthetase, putative (Trypanosoma cruzi (strain CL Brener)) (UniProt Q4DSP6).
T5 sequence (whole entry): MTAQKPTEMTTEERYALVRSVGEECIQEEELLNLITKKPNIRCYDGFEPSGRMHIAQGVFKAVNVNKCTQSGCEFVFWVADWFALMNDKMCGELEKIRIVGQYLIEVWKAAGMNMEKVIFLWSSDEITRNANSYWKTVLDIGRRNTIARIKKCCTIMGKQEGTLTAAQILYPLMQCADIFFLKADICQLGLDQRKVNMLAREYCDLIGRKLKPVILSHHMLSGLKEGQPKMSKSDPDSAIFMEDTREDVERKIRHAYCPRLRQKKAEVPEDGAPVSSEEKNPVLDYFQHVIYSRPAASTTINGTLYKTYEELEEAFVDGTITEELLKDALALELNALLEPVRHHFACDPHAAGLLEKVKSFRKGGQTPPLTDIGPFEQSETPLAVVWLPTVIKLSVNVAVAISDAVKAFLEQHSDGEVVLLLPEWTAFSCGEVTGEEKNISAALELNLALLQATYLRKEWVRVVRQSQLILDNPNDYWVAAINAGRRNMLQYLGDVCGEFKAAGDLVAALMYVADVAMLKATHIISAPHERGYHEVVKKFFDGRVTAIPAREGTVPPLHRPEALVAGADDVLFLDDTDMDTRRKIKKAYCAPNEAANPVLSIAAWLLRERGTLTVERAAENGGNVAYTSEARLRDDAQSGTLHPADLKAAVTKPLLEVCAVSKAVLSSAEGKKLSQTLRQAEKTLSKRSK
Description: Trypanosoma cruzi tyrosyl tRNA synthetase (TcYRS) _High Tyrosine SOP. Also: in the data most compounds retested in dose-response had high values. To be noted: 30 µM. Format: functional.

Assay [11] has as its target T5, Tyrosyl-tRNA synthetase, putative (Trypanosoma cruzi (strain CL Brener)). The assay is described as follows: Trypanosoma cruzi tyrosyl tRNA synthetase (TcYRS) SOP. In kind it is functional. Conditions: 30 µM.
Assay [12] has as its target Chromo domain-containing protein 1 (Saccharomyces cerevisiae (strain ATCC 204508 / S288c) (Baker's yeast)) (UniProt P32657). Description: ScCHD-1 Enzyme Inhibition Assay. Also: in the data most compounds retested in dose-response had high values. Format: functional. Conditions: 30 µM.

Molecules are shown by their SMILES. For part of these data: Potency and affinity values are given separately.

Chain of Protein translocase subunit SecA (Escherichia coli (strain K12)) (P10408 whole entry): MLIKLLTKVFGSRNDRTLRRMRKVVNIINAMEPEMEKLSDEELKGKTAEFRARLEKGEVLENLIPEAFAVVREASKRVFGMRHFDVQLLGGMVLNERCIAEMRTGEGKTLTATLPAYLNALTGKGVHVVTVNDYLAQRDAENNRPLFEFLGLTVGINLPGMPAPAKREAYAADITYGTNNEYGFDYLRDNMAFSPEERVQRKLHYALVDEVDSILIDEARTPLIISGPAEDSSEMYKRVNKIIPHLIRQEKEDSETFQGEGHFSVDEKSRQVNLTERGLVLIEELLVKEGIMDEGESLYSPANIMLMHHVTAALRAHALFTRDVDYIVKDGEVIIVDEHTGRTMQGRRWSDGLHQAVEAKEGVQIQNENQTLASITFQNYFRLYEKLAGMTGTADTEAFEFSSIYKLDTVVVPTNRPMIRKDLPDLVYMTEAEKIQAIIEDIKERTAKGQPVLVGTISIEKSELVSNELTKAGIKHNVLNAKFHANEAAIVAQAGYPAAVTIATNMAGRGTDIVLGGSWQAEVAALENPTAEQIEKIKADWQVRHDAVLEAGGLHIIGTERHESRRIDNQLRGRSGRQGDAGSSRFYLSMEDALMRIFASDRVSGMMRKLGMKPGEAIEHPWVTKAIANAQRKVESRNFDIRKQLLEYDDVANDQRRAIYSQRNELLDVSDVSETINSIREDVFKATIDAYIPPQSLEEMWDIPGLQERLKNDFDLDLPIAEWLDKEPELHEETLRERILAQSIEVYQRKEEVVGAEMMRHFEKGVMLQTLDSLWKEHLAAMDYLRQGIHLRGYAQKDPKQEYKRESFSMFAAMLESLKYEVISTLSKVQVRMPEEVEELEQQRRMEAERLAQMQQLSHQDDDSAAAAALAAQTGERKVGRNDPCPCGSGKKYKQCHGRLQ
Chain of Chromo domain-containing protein 1 (Saccharomyces cerevisiae (strain ATCC 204508 / S288c) (Baker's yeast)) (P32657 whole entry, the tested form may be a part): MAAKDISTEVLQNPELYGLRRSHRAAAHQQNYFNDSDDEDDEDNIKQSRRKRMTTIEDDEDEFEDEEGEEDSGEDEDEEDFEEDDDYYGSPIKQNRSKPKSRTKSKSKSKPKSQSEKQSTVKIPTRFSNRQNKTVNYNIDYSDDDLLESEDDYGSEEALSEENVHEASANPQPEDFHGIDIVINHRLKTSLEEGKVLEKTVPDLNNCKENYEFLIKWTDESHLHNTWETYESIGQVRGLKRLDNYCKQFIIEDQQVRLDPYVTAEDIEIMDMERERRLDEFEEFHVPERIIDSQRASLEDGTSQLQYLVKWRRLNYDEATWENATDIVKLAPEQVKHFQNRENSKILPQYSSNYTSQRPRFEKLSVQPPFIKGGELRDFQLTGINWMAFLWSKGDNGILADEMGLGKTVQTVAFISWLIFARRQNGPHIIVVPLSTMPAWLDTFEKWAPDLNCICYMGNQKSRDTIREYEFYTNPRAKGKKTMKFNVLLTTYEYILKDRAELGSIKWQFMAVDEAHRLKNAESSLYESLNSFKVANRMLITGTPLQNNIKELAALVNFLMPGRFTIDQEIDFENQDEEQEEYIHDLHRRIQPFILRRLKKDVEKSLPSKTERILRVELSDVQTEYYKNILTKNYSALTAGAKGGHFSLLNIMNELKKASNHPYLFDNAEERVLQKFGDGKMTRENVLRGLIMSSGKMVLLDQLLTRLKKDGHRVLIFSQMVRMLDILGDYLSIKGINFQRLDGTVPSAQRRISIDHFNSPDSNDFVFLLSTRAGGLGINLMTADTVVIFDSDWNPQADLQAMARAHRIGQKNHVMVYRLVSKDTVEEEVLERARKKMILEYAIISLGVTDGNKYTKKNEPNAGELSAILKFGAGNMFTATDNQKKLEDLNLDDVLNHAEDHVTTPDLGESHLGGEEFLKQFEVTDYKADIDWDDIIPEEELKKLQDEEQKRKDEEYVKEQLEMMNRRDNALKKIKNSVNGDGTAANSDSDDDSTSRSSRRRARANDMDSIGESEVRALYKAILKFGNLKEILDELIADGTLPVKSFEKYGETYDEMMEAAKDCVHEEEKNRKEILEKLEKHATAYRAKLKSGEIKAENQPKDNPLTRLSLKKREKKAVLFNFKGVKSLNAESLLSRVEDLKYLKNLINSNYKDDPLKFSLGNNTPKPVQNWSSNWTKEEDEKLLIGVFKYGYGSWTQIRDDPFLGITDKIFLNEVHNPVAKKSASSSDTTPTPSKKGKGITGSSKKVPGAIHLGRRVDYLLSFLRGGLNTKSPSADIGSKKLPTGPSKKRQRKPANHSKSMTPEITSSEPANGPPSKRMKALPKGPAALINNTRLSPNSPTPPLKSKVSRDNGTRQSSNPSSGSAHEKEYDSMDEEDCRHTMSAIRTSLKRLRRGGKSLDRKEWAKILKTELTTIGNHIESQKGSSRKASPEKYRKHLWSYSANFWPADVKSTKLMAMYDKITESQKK
Chain of Sialic acid-binding Ig-like lectin 9 (Homo sapiens) (Q9Y336 whole entry): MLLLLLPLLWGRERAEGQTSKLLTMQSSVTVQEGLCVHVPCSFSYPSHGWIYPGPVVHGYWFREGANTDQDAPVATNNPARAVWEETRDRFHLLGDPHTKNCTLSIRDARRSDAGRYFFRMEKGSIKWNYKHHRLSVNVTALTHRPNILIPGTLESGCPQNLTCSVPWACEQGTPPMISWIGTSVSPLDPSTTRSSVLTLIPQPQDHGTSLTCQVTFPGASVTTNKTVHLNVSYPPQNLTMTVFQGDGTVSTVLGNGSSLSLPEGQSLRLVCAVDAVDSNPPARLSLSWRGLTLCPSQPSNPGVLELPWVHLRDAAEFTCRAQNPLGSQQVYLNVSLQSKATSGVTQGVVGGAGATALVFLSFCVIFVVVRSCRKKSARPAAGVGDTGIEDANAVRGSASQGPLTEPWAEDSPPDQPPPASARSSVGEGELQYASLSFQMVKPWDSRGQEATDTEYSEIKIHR

Turning to `c1cnc(N2CCC3(CCN(CC4CCOC4)C3)CC2)nc1` (stereo not given), the Percent Effect in assay [1] was -3.76%; in assay [2], 6.49%; in [3], 8.74%; in [4], -2.65%; in assay [5], -2.63%; in assay [6] it was 0.405%. The Percent Effect in assay [7] is 10.2%; in assay [8], 0.479%; in assay [9], -3.12%; in [10], 2.63%; in [11], 7.69%; in assay [12] it was -4.21%.
As to `O=C(Cn1ccc2c(Cl)cccc21)N1CCC2(CC1)OCCO2`, the Percent Effect is -2.33% in assay [1]; 10.8% in assay [2]; 0.188% in assay [3]; 5.66% in assay [4]; 1.46% in assay [5]; 49.3% in assay [6]. The Percent Effect in assay [7] was 11.8%; in [8] it was 12.8%; in assay [9], 1.14%; in assay [10], 4.79%; in [11] it was 19.5%; in assay [12], -2.23%.
As for `CN(C)CCN1CCCC12CCN(C(=O)c1cccnc1)CC2`, the Percent Effect in [1] was -0.609%; in assay [2], 3.9%; in assay [3] it was 1.98%; in [4], -1.37%; in assay [5], 0.563%; in [6], 4.11%. The Percent Effect is 8.5% in [7]; -12.2% in assay [8]; -15.3% in assay [9]; 3.87% in assay [10]; 7.5% in assay [11]; 1.23% in assay [12].
On to `Cc1noc(C)c1CN1CC[C@H]2OCC[C@@]2(C(=O)N2CCCO2)C1`, for which the Percent Effect is -4.42% in [1]; 6.49% in [2]; 6.12% in assay [3]; -7.21% in assay [4]; -3.6% in [5]; 3.24% in assay [6]. Moreover, the Percent Effect in assay [7] was 16.5%; in assay [8], -11.1%; in assay [9] it was -3.97%; in assay [10], 11.1%; in assay [11] it was 10.3%; in assay [12] it was 3.94%.
Regarding `COCCN1CCN(Cc2ccncc2)[C@H]2CS(=O)(=O)C[C@H]21`, the Percent Effect was -10.2% in assay [1]; 10.8% in assay [2]; -1.29% in [3]; 17.6% in [4]; 6.3% in [5]; 16.4% in assay [6]. Further, the Percent Effect is 5.99% in assay [7]; 6.91% in assay [8]; 11.1% in assay [9]; 4.79% in assay [10]; 14.6% in assay [11]; -4.57% in assay [12].
